# A selection: hits, their analogues and other compounds. The true share with any hit is near 9.4%.
# ALDH1A1 block – qHTS Assay for Inhibitors of Aldehyde Dehydrogenase 1 (ALDH1A1). Aldehyde dehydrogenase 1A1 (Homo sapiens), P00352. Purified ALDH1A1, NADH fluorescence, propionaldehyde substrate. Potency, µM (top dose mostly 75.3 µM), hits mostly inhibitors. 7.3% of 220,000 active. AID 1030, 2008; active means well fitted inhibition curve with a large enough effect, not every such curve was filed as active; inconclusive means small, poorly fitted or top-dose-only effect, or another doubt; inactive means no such curve, though single readings can be large or run the other way
# Target sequence (P00352 whole entry, looked up): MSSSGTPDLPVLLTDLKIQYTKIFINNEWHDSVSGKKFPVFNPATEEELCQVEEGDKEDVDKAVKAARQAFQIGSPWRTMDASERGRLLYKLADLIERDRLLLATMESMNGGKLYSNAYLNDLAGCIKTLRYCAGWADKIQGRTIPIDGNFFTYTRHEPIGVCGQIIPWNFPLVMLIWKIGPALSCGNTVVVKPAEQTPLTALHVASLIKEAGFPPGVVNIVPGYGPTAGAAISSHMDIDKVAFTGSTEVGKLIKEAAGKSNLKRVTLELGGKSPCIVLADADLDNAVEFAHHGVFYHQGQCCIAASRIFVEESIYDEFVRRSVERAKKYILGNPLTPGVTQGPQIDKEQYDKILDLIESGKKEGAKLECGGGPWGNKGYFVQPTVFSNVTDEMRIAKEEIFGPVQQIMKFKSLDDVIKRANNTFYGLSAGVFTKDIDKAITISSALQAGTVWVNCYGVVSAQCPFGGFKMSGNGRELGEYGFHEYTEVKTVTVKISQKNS
# HPGD inh – qHTS Assay for Inhibitors of HPGD (15-Hydroxyprostaglandin Dehydrogenase); 15-hydroxyprostaglandin dehydrogenase [NAD(+)] (Homo sapiens), P15428; purified HPGD, NADH fluorescence kinetic, PGE2 substrate; Potency, µM, actives largely listed as inhibitors; 4.3% of 150,000 active; AID 894, 2007; active means well fitted inhibition curve with a large enough effect, not every such curve was filed as active; inconclusive means small, poorly fitted or top-dose-only effect, or another doubt; inactive means no such curve, though single readings can be large or run the other way
#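 20 nM HPGD preincubated 15 min at room temperature with compound in 50 mM Tris-HCl pH 8, 0.01% Tween 20. Started with 1 mM NAD+ and 30 uM prostaglandin E2; NADH fluorescence (360/450 nm) read 5 times over 30-s intervals, last minus first.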
# HTT ATP protect – qHTS Multiplex Assay to Identify Dual Action Probes in a Cell Model of Huntington: Cytoprotection (ATP). Potency, µM (top dose mostly 56.4 µM), usual class: activators. 0.14% of 230,000 active. PC12 HTT-Q103 induced, cytoprotection, ATP luminescence, 40 h; further: nearly all actives have a fitted effect of over 45% in size
#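 Cells were plated at 1500 per well in phenol red-free DMEM with 5% equine and 5% calf serum. Tebufenozide (100 nM final) and compounds were added, then ATPlite reagent, and luminescence was read.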
# IMPase inh – qHTS Assay for Identifying the Cell-Membrane Permeable IMPase Inhibitors; Inositol monophosphatase 1 (Rattus norvegicus), P97697; CHO-M1 cells, IP1 accumulation, HTRF TR-FRET ratio; inhibition (IP1 accumulation), % at 46.1 µM; 120,000 tested, under 10 active; AID 901, 2007; active means well fitted curve in the direction sought with a large enough effect in the signal ratio, not every such curve was filed as active; inconclusive means small, poorly fitted or top-dose-only effect, or a change in a side signal; inactive means no such curve, though single readings can be large or run the other way; the % refers to the signal ratio;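 further: cells stimulated with carbachol in lithium chloride buffer; higher means more IMPase inhibition seen as more IP1 and lower FRET ratio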
# Target sequence (P97697 whole entry, looked up): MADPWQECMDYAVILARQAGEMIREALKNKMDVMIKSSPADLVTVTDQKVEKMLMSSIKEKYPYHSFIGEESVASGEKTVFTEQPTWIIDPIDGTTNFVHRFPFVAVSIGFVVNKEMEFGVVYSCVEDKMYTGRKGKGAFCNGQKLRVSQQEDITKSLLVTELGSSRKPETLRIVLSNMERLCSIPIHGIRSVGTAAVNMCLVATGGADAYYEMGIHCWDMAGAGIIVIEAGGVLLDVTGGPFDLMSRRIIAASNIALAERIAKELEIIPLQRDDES
#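 Cellular IMPase inhibition is scored as a rise in cytosolic IP1, detected by competitive TR-FRET between d2-labelled IP1 and a europium anti-IP1 antibody. M1-expressing CHO cells were stimulated with carbachol for 30 min at 37C, with lithium (50 mM LiCl) present in the buffer.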
# IMPase Li inh – qHTS Assay for Identifying the Cell-Membrane Permeable IMPase Inhibitors: Potentiation with Lithium; 0.35% of 210,000 active; CHO-M1 cells, IP1 TR-FRET (IP-One), carbachol + lithium; Potency, µM (series often up to 59.4 µM), most hits filed as inhibitors;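 further: IP1 builds up when IMPase is blocked and the TR-FRET signal falls; nearly all actives have a fitted effect of over 50% in size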
#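 Concentration–response in CHO-M1 cells, lithium-potentiated; 30 min at 37C. IP1 detected by competitive TR-FRET after 10 min lysis at RT. Hill-fitted AC50.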
# HttQ103 aggreg – qHTS Multiplex Assay to Identify Dual Action Probes in a Cell Model of Huntington: Aggregate Formation (GFP); PC12 HttQ103-GFP aggregates, Acumen cytometry, 40 h; Potency, µM (highest dose often 46.1 µM), usual class: inhibitors; 1.1% of 220,000 active; further: nearly all actives have a fitted effect of over 60% in size
#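 Using laser scanning cytometry, GFP-positive aggregates were counted after lysis of PC12 cells induced with 100 nM tebufenozide to express HTT exon 1 Q103–GFP. Compounds were tested in titration.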
# Numbers stand for hits; - = inactive; ? = inconclusive; . = no result shown; [ ] = another dose, or the depositor's remark. Unless noted, the call rests on the fitted dose curve; in most records, active means well fitted curve in the direction sought with a large enough effect; inconclusive means small, poorly fitted or top-dose-only effect, or another doubt; inactive means no such curve, though single readings can be large; an effect the other way counts as inactive or inconclusive.
SMILES,ALDH1A1 block,HPGD inh,HTT ATP protect,IMPase inh,IMPase Li inh,HttQ103 aggreg
CCCCCC[C@@H]([C@H](C)O)n1cnc2c(N)ncnc21,.,.,-[1.9 µM],-,.,.
N#CCCn1cc(/C=C/C(=O)O)c(-c2ccc(F)cc2)n1,-,.,-,.,-,-
COCC(=O)N1CCC2(CCCN(Cc3ccc(C#N)cc3)C2)CC1,-,-,-,.,-,.
CC(OC(=O)c1ccc(Cl)c(S(=O)(=O)N2CCc3ccccc32)c1)C(=O)Nc1ncc(Cl)cc1Cl (stereo not drawn),25.1µM,-,-[1.9 µM],-,-,-
CCOC(=O)N/N=C1/C[C@@H](O)[C@@H](O)[C@@H]2[C@H]3C(=O)N(c4ccc(F)cc4F)C(=O)[C@@H]3CC[C@H]12,-[13.5 µM],.,-[10 µM],.,.,.
COC(=O)c1cc(NC(=O)c2c(Cl)nc3sccn23)cc(C(=O)OC)c1,-,?,-,-,11µM,-
COc1cccc(-c2nc(S(=O)(=O)c3ccccc3)c(NCc3ccccc3)o2)c1,.,.,.,-,.,.
Cc1cc(F)ccc1NCc1ccccc1[N+](=O)[O-],0.631µM,.,-[10 µM],.,-,-[9.22 µM]
CN(C)S(=O)(=O)c1ccc(NC(=O)CN2CCC(Cc3ccccc3)CC2)cc1,-,.,-,.,-,-
COC(=O)/C=c1/sc2nc3ccccc3n2c1=O,10µM,7.9µM,-,-,-,-
O=C(O)c1ccc(C(=O)c2ccccc2)c(C(=O)O)c1,-[13.5 µM],-,-[10 µM],.,-,.
CCOC(=O)c1nc(-c2ccc(OC)c(OC)c2)no1,-,.,-[10 µM],.,-,0.631µM
CCOC(=O)C1(CCCc2ccccc2)CCN(C(=O)Cc2nonc2C)CC1,?,.,-,.,-,-
O=C(NCc1ccccn1)C1CCN(Cc2cnn(-c3ccccc3)c2-n2cccc2)CC1,25µM,-,-,-,-,-
O=C1CC(N2CCCCC2)C(=O)N1c1ccccc1 (stereo not drawn),?,-,-[10 µM],-,-,-
CCN(CC)S(=O)(=O)c1ccc(Oc2ccccc2OC)cc1,.,.,-[10 µM],.,.,-[9.22 µM]
c1ccc(N/N=C(\Cc2ncc[nH]2)c2ccccc2)cc1,7.08µM,.,-,.,-,-
C/C=C(\C)C(=O)C[Si](C)(C)c1ccccc1,-,-,-,.,-,.
Cc1cccc(OCC(=O)N/N=C\c2cccn2C)c1C,-,.,-,.,-,-
COc1ccc2c(c1)O[C@@H](c1ccc3c(c1)OCO3)[C@H](OC(=O)Nc1ccc(C)c(Br)c1)C2=O,-,-,-,.,-,.
CO/N=C(\C)CCN1CCc2nc(-c3ccccc3)c(-c3ccccc3)cc2C1,-[13.5 µM],.,-[10 µM],.,.,.
N#Cc1cc(C(=O)c2ccccc2O)cn(-c2nccs2)c1=O,?,32µM,.,.,-,-
CSC1=NCCN1C(=O)C12CC3CC(CC(C3)C1)C2,?,.,.,.,-,-
CCOC(=O)C(Cc1ccc(OC)c([N+](=O)[O-])c1)NC(=O)CCC(=O)Nc1ccc(OC)cc1 (stereo not drawn),4.5µM,.,-[10 µM],.,-,-[9.22 µM]
CCOc1ccc(CCNC(c2nnc(-c3ccccc3)o2)c2ccccc2Cl)cc1OCC (stereo not drawn),.,.,.,-,.,.
SMILES,ALDH1A1 block,HPGD inh,HTT ATP protect,IMPase inh,IMPase Li inh,HttQ103 aggreg
Cc1oc(-c2ccccc2)cc1C(=O)Nc1ccccc1,-,-,-,-,-,-
Cc1nc(SCC(=O)c2ccccc2)n[nH]1,22µM,?,-,-,-,-
COc1ccccc1NC(=S)NC(NC(=O)c1ccco1)C(Cl)(Cl)Cl (stereo not drawn),14µM,-,-[10 µM],-,-,-
NCCC[C@@H](CC(=O)N[C@@H]1CCNC[C@H]1C(=O)N[C@H](CC(=O)N[C@@H](CCC(=O)O)CC(=O)O)Cc1c[nH]c2ccccc12)NC(=O)C[C@H](Cc1ccccc1)NC(=O)[C@@H]1CNCC[C@H]1N,-,-,-[1.9 µM],.,-,.
Cc1ccc(OCC(=O)Nc2ccc(S(=O)(=O)Nc3cc(C)on3)cc2)c(Br)c1,.,.,.,-,.,.
COc1ccc(CNC(=O)N[C@@H](CC(C)C)C(=O)O)cc1OC,.,.,-[10 µM],.,.,-[9.22 µM]
N#CCSc1nc2cc(C(=O)N3CCC(C(N)=O)CC3)ccc2c2nc3ccccc3n12,28.2µM,-,-,-,-,-
CCN(CC(=O)NCCc1ccccc1)S(=O)(=O)c1ccc(Br)cc1,-,-,-[10 µM],-,-,-
O=C(Nc1ccsc1C(=O)NC1CCCCC1)c1ccc(F)cc1,?,-,-,-,28µM,-
CC(C)[C@@H](CC(=O)N[C@@H]1CCNC[C@H]1C(=O)N[C@H](CC(=O)N[C@@H](CCC(=O)O)CC(=O)O)Cc1ccccc1)NC(=O)C[C@H](CO)NC(=O)[C@@H]1CCCC[C@H]1N,-,-,-[1.9 µM],.,-,.
COc1cccc(-n2nc(C(N)=O)c(O)cc2=O)c1,-,.,-,.,-,-
CCOC(=O)N1CCC(c2cc(=O)n3[nH]c(C)c(-c4ccc(F)cc4)c3n2)CC1,-,?,-,-,-,11.2µM
COc1ccc(/C=C(/C#N)S(=O)(=O)c2ccc(C)cc2)cc1,-,25µM,-,-,-,-
N#Cc1ccc(C(=O)Nc2cc(S(=O)(=O)Nc3ccc(Cl)cc3)ccc2N2CCCCC2)cc1,?,-,-[10 µM],.,-,-
Cc1noc(C)c1C(=O)N1CCC2(CCCN(Cc3nccs3)C2)CC1,-,-,-,.,-,.
COc1ccc(Nc2ccc3c(c2)=NC2(CCCCC2)[N+]=3[O-])cc1,3.55µM,-,-,?,-,?
O=C(CSc1nnc(-c2ccccc2Cl)n1Cc1ccco1)Nc1ccc2c(c1)OCCO2,10µM,-,-[0.074 µM],-,-,-
O=C(O)CCCCCCCCCC(=O)c1cccs1,-,16µM,-,-,-,-
C=CCSc1nnc(NC(=O)CSc2nc(CCC)cc(=O)[nH]2)s1,-,20µM,-[10 µM],-,-,11µM
CCC(C)(Oc1ccc(C2(c3ccc(OC(C)(CC)C(=O)O)cc3)CCCCC2)cc1)C(=O)O (stereo not drawn),.,.,-,.,.,-
Cc1cc(OCC(=O)c2ccc(Br)cc2)ccc1N1C(=O)CCC1=O,?,14.1µM,-,-,-,-[1.84 µM]
COc1ccc(-c2csc(NC(=S)NC(=O)c3cccs3)n2)cc1OC,11.2µM,.,-,.,-,-
CCN(C(=O)c1cc2ccccc2oc1=O)c1cccc(C)c1,14.1µM,?,-[10 µM],-,-,-
S=C(NCCc1c[nH]c2ccccc12)NC1CC1,-,.,-[10 µM],.,-,-
C/C(=C\C(=O)Nc1nccs1)c1ccccc1,-,15.8µM,-,?,-,-
Nc1c(C(=O)Nc2ccc(F)cc2)sc(=S)n1-c1ccccc1F,13µM,.,-,.,-,-
CCOc1ccc(S(=O)(=O)N2CCCCC2)c2ccccc12,32µM,-,-,-,-,-

# Assay outcomes from PubChem.
